tim23-1 inh – growth inhibitors of tim23-1 mutant yeast; S. cerevisiae tim23-1 growth, BacTiter-Glo luminescence, 24 h; inhibition, % at 20 µM; 1.3% of 330,000 active; AID 463212;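 active = growth inhibition of the mutant yeast at or above 50%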;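 note: temperature-sensitive mutant grown at 25 °C; plate controls were DMSO-treated mutant yeast for no effect and medium wells lacking yeast for full effect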
SKKanGAS inh – blocks kanamycin growth of S. pyogenes SKKanGAS strain | AID 1662 | inhibition, % at 7.5 µM | BacTiter-Glo, 6 h | 1.3% of 300,000 active;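 active = mean replicate score, as percent of positive control median, at least 50; inconclusive = mean below 50 but one replicate at or above 50; inactive = mean and every replicate below 50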;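 note: strain carries kanamycin resistance gene driven by streptokinase promoter and grows in 40 µg/ml kanamycin; loss of luminescence reflects streptokinase promoter inhibition or plain growth inhibition; 0% = median of DMSO wells and 100% = positive control at its reference dose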
tim10-1 inh – tim10-1 yeast growth inhibition | 2.2% of 330,000 active | inhibition, % at 20 µM | AID 463190 | S. cerevisiae tim10-1 ts strain growth, BacTiter-Glo, 24 h;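 active = inhibition of at least 40%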;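 note: mutant grown at 25 °C; 0% = DMSO wells with yeast and 100% = wells holding no yeast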
TIM10 inh – TIM10 yeast growth inhibition; AID 463195; inhibition, % at 10 µM; S. cerevisiae TIM10 strain growth, BacTiter-Glo luminescence, 24 h; 1.4% of 330,000 active;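 active = inhibition of 40% or more at the single tested concentration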;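 note: wild-type TIM10 isogenic control strain grown at permissive 25 °C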
PfHsp90 set2 – growth inhibition of yeast expressing Plasmodium Hsp90. 0.32% of 310,000 active. S. cerevisiae expressing PfHsp90, BacTiter-Glo ATP, 48 h; yeast lacking PDR1 and PDR3 efflux regulators. AID 504621. inhibition, % at 9.4 µM;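 active = every replicate shows inhibition above about 80%, whatever the replicate mean, limit read from the data; inconclusive = mean inhibition reaches the set limit but some replicate falls short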;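 note: 0% = DMSO neutral controls and 100% = 20 µM radicicol positive controls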
NALP3 yeast inh – inhibitors of NALP3 inflammasome in yeast; Yeast reconstituted NLRP3/ASC/caspase-1, beta-gal luminescence, 24 h; inhibition, % at 10 µM; 0.39% of 330,000 active; AID 2825;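 active = inhibition of 50% or more; inactive = inhibition below 50%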;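 note: plate controls were induced DMSO wells for no effect and uninduced yeast grown without galactose for full effect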
tim10-1 confirm – tim10-1 yeast growth inhibition, confirmed; inhibition, % at 20 µM; 56% of 7,400 active; S. cerevisiae tim10-1 ts strain growth, BacTiter-Glo, 24 h; AID 463213; shares compounds with tim10-1 inh;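 active = inhibition of yeast growth at or above a set limit in either of two repeat tests at 20 µM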;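 note: tim10-1 mutant grown at permissive 25 °C to find synthetic lethal compounds; 0% = DMSO yeast wells and 100% = medium wells without yeast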
Numbers without * were called inactive; ? = inconclusive; . = not tested or not shown. The list is not random: actives were taken first. Their share in the collection is about 4.6%.

SMILES	tim23-1 inh	SKKanGAS inh	tim10-1 inh	TIM10 inh	PfHsp90 set2	NALP3 yeast inh	tim10-1 confirm
Cc1cc2c(cc1C)C(=O)C(=O)N2	.	.	.	.	-29	.	.
CCOC(=O)C1CCCN(C(=O)CCn2nnnc2CN2CCOCC2)C1 (stereo not drawn)	9	-7	33	0	8	14	.
Cc1c(Cl)cccc1NC(=S)N1CCc2ccccc2C1	30	12	51*	38	15	-7	25
O=C(CN1CCCC1c1cccs1)N1CCN(S(=O)(=O)c2cccc(F)c2)CC1 (stereo not drawn)	12	.	-1	7	-1	18	.
Cc1ccccc1CSCC(=O)N1CCN(c2ccccc2)CC1	27	-3	44*	10	-14	-9	23
Cc1ccc2cccc(NC(=S)NC(=O)c3ccnn3C)c2n1	39	0	43*	39	-39	26	29
COc1ccc2cc(CN(Cc3ccco3)C(c3nnnn3C3CCCCC3)C(C)C)c(=O)[nH]c2c1 (stereo not drawn)	35	20	32	17	-17	14	.
O=C(CSc1nc(-c2ccccc2)cs1)N1CCN(C(=O)c2ccco2)CC1	19	-4	44*	15	-29	2	26
O=C(NC1CCCCC1)c1ccc(-c2cccc([N+](=O)[O-])c2)o1	40	-1	41*	28	-8	17	25
CCNC(=S)NNC(=O)c1cc(-c2cccnc2)nc2ccccc12	45	20	55*	34	.	10	41*
Cc1csc(-c2coc3cc(O)cc(C)c3c2=O)n1	50	6	43*	16	-21	30	9
O=C(CN1CCN(S(=O)(=O)N2CCCCC2)CC1)Nc1ccc(Cl)c(Cl)c1	27	-5	17	14	5	16	.
CC(=O)Nc1ccc(S(=O)(=O)N[C@@H](C)C(=O)N2CCN(c3ccccn3)CC2)cc1	2	-8	5	8	-17	-14	.
COc1ccc(-c2oc3cccnc3c2/C=C/c2ccc(OC)c(OC)c2)cc1	37	19	41*	18	-9	22	14
COc1cc(/C=N/NC(=O)c2ccc(F)cc2)ccc1OC(=O)c1ccco1	9	-5	2	17	-10	5	.
CC(C)c1ccc(S(=O)(=O)N2CCN(C(=O)Cc3ccsc3)CC2)cc1	27	9	43*	13	24	15	12
O=C(CCc1ccccc1)NC1(Cc2ccccc2)CCN(CCCc2ccccc2)C1=O (stereo not drawn)	42	.	26	18	7	18	.
COc1ccc(OCCOC(=O)c2nc3nccc(C)n3n2)cc1	6	4	10	6	3	15	.
O=c1cc(/C=C/c2ccccc2)oc2ccccc12	31	-7	8	3	16	32	.
CCOC(=O)C1=C(C)NC(=O)C1CC(=O)O (stereo not drawn)	0	0	-13	-16	17	3	.
Cc1ccc(NC(=O)C(C)Sc2nc(-c3ccccc3)cc(=O)[nH]2)cc1 (stereo not drawn)	-4	14	-22	-19	4	3	.
O=C(NCCOc1ccc(Cl)cc1)c1ccco1	5	-4	8	-1	-8	26	.
CC(=O)Cc1cc(O)c2ccccc2c1OC(=O)c1ccccc1	48	-10	43*	27	-18	2	38*
CC(C)CN(CC(C)C)C(=S)Nc1ccc(Cl)cc1	44	1	55*	37	11	1	47*
CCc1ccc(N2C(=O)CC(NNc3nc4ccccc4s3)C2=O)cc1 (stereo not drawn)	-7	8	1	-1	-14	24	.
SMILES	tim23-1 inh	SKKanGAS inh	tim10-1 inh	TIM10 inh	PfHsp90 set2	NALP3 yeast inh	tim10-1 confirm
Cc1cc(C)nc(NC(=O)CSc2nn(-c3ccccc3)c(=S)s2)n1	19	-1	26	26	5	6	.
C#CCOc1ccc(Cl)cc1/C=N/O	13	-2	13	-2	-11	-15	.
CCCOC(=O)c1ccc(NS(=O)(=O)c2cccs2)cc1	38	-3	54*	30	-9	17	35*
C/C(=N\O)c1c(C)c2ccccc2n1C	21	1	6	-1	-22	16	.
Cc1cc(C)c2nc(NNC(=O)c3ccc(S(=O)(=O)N4CCCCC4)cc3)sc2c1	29	?	-4	-18	13	8	.
O=C(NCCCN1CCCC1=O)C1CCN(S(=O)(=O)c2ccc(Cl)cc2)CC1	8	.	2	3	3	6	.
CCOC(=O)N1CCN(C(=O)CCc2c(C)nc3c(c(C)nn3-c3ccc(C)c(C)c3)c2C)CC1	30	22	40	30	5	15	35*
Cc1cccc(C(=O)N/N=C/c2coc3ccccc3c2=O)c1	50	1	8	22	4	16	.
C=C1CCC[C@]2(C)C[C@H]3OC(=O)C(CNC(C)CC)[C@H]3CC12 (stereo partly drawn)	31	0	43*	30	10	1	37*
Cc1ccc(-c2csc3ncnc(-n4nnc5ccccc54)c23)cc1C	38	-2	42*	25	6	0	31*
N#CCSc1nnc(Cc2cccc3ccccc23)n1C1CCCCC1	16	-4	35	16	19	13	.
COc1ccccc1-c1cn[nH]c1-c1ccc(OCc2ccccc2)cc1O	29	48	-3	29	-11	12	.
COc1ccc(-c2c(C)nn3c(NC4CCCC4)cc(C)nc23)cc1OC	42	0	44*	9	-23	2	23
COc1cccc(CNC(=S)Nc2cc(OC)ccc2OC)c1	14	-2	45*	11	-5	-34	25
O=C(Nc1ccc(Cl)c(Cl)c1)Oc1ccc(NC(=O)c2ccco2)cc1	29	72*	44*	19	37	2	26
N#Cc1cc(Oc2cccc3cccnc23)c(-n2nnc3ccccc32)cc1C#N	34	7	48*	32	-25	14	33*
Cc1cccc(C(=O)N/C(=C\c2ccco2)C(=O)N2CCCC2)c1	0	4	2	-2	15	20	.
Cc1cc2c(n1-c1ccc(Br)cc1)CC(C)(C)CC2=O	40	-1	49*	26	.	1	33*
O=C(O)c1cnc2[nH]c3ccccc3n2c1=O	-1	-3	0	-10	5	-2	.

Screens: PubChem BioAssay, several laboratories
